Screening data (PubChem)
CF NFkB inh – cystic fibrosis NF-kB activation inhibition; KKLEB NF-kB-GFP reporter, PAF-induced, GFP fluorescence overnight; inhibition, % at 5 µM; 360,000 compounds, 0.86% hits; AID 588850;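 active means at least 50% inhibition at 5 µM, scaled per plate between neutral and stimulator controls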;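 further: PAF is a Pseudomonas aeruginosa culture filtrate used as stimulus; plate controls were PAF-stimulated DMSO wells for no effect and unstimulated DMSO wells for full effect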
ABHD5 PLIN5 PPI – inhibitors of human ABHD5-perilipin-5 interaction; Split G. princeps luciferase complementation, luminescence, 4 h; inhibition, % at 4 µM; 360,000 compounds, 0.78% hits; AID 602281;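 active means inhibition above the mean inhibition across every tested compound plus 3 SD, cut at about 22% in these data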;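 further: 0% = DMSO only wells and the 100% control is not disclosed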
HIF-2a block – inhibitors of HIF-2a; 786-0 RCC cells HIF-2a reporter, luciferase luminescence, overnight; inhibition, % at 18.8 µM; 360,000 compounds, 0.72% hits; AID 624352;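 active means inhibition of the luminescence signal of 40% or more relative to plate controls, in a single-dose primary screen at 18.75 µM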
KKLEB cytotox – reduces viability of KKLEB cystic fibrosis airway cells. KKLEB CF airway cells viability, ATPlite luminescence, overnight; active compounds read low; cells stimulated with P. aeruginosa culture filtrate. activity change (cytotoxicity), % at 5 µM. 360,000 compounds, 0.36% hits. AID 602141;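 active means corrected activity change at or below -50% at 5 µM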
TRPM1 prom inh – reduces MITF-dependent TRPM1 promoter luciferase signal; 330,000 compounds, 0.83% hits; SK-MEL-5 TRPM1 promoter luciferase, 24 h; inhibition, % at 12.5 µM;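 active means mean inhibition across replicates of 60% or more, whatever share of single replicates reaches that level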
Peg3 prom inh – Peg3 promoter activity inhibition; 360,000 compounds, 1.7% hits; HeLa PEG-Prom luciferase reporter, luminescence, overnight; inhibition, % at 20 µM;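 active means inhibition of at least 50% at 20 µM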
ABHD5-PLIN5 conf – confirmation of human ABHD5-PLIN5 interaction inhibitors | shares compounds with ABHD5 PLIN5 PPI | biochemical ABHD5-PLIN5 interaction, luminescence | inhibition, % at 4 µM | 2,200 compounds, 67% hits | AID 651612; in the data active means inhibition above about 23%;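 further: 0% = DMSO vehicle wells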
HNF4 split-luc – active in HNF4 split-luciferase counter-screen for ABHD5-PLIN5 inhibitors; inhibition, % at 4 µM; 2,200 compounds, 77% hits; HNF4 dimerization, luminescence, biochemical; shares compounds with ABHD5 PLIN5 PPI;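 active means mean inhibition across replicate wells exceeding the computed hit threshold, cut at about 13% in these data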;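 further: light from luciferase halves that rejoin when HNF4 fusion proteins dimerize; 0% = DMSO only wells and the 100% control is not given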
Target sequence (P41235 whole entry, looked up, the tested form may be a part): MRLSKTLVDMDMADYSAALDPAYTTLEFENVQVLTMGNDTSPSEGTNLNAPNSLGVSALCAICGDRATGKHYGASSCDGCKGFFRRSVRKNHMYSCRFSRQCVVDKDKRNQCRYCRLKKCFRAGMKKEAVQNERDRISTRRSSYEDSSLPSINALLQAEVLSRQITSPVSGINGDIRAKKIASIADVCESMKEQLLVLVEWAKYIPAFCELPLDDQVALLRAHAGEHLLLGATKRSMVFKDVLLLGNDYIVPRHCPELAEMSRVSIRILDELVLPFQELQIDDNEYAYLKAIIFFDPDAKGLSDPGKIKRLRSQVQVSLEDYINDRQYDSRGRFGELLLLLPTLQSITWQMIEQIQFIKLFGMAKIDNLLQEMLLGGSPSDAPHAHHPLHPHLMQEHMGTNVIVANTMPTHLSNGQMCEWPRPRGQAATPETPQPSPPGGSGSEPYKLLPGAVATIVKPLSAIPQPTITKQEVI
* marks the source's active call; other numbers are inactive results; . = no result given; ! = not active in a repeat. The list is not random: actives were taken first. Their share in the collection is about 3%.

SMILES | CF NFkB inh | ABHD5 PLIN5 PPI | HIF-2a block | KKLEB cytotox | TRPM1 prom inh | Peg3 prom inh | ABHD5-PLIN5 conf | HNF4 split-luc
CCOC(=O)C1CCN(S(=O)(=O)c2ccc(CNC(=O)c3ccccc3)s2)CC1 | 5.0 | -1.9 | 8.5 | -1.3 | 7.8 | 19.3 | . | .
COc1ccccc1/C=C/C(=O)c1ccccc1 | 12.4 | 28.8* | -118.2 | -16.7 | -22.5 | -117.9 | 54.7* | 33.7*
COc1cc(/C=C2\COC/C(=C\c3cc(OC)c(OC)c(OC)c3)C2=O)cc(OC)c1OC | 93.3* | 47.1* | 92.7* | -67.2* | 92.1* | 105.2* | 101.4* | 100.6*
CC(C)(O)CN(C(=O)c1ccc([N+](=O)[O-])cc1)C1CCCC1 | 11.1 | 3.8 | -3.5 | 5.0 | 0.7 | -1.9 | . | .
COc1ccccc1/C=C/C(=O)c1ccc(Cl)cc1 | 0.9 | 27.1* | -68.3 | -4.3 | -31.7 | 1.6 | 69.2* | 48.7*
CCCCCNC(=O)C(c1ccccc1F)n1c(=O)c(-c2ccco2)nc2ccccc21 (stereo not given) | . | 95.7* | 5.0 | . | . | . | 56.8* | 4.1
O=C(O)c1cc(-c2ccc(-c3ccc(F)cc3)o2)nc2ccccc12 | 18.9 | 31.5* | -150.0 | -5.8 | -36.5 | -176.8 | 19.8 | 61.1*
O=C(CNc1ccccc1)N/N=C/c1ccc([N+](=O)[O-])o1 | -13.0 | -5.3 | 0.6 | 0.7 | 55.6 | 11.1 | . | .
C/C(=N/NC(=O)CNC(=O)c1cccc(F)c1)c1ccc2c(c1)CCCC2 | 3.9 | -3.0 | -27.8 | -11.5 | -3.2 | -21.7 | . | .
CCNc1nc2c(c(=O)n(C)c(=O)n2C)n1CCCc1ccccc1 | 12.6 | -2.0 | 15.4 | -9.5 | 16.8 | 11.8 | . | .
C#CCOCCOCCOCCNc1nc(N2CCN(C(=O)CCCCCCCCCCNC(=O)Cn3cc(C[C@@H](C)O)nn3)CC2)nc(N2CCN(C(=O)CCCCCCCCCCNC(=O)[C@@H]([C@H](C)O)n3cc(C)nn3)CC2)n1 | 20.5 | 97.1* | -4.7 | -8.3 | 46.1 | -72.8 | 7.7 | -7.3
NC(=O)c1cc([N+](=O)[O-])ccc1NCc1ccc(F)cc1 | 1.7 | 8.5 | -155.9 | -23.8 | . | -99.8 | . | .
CC1(C)Cc2ccccc2C(Nn2cnnc2)=N1 | -1.9 | 5.3 | 6.2 | 5.1 | 0.9 | -11.9 | . | .
COc1ccc(CNC(=O)O[C@]23C[C@H]4C(=O)N(c5ccccc5)C(=O)[C@H]4C[C@@]2(O)CN(S(=O)(=O)c2ccc(C)cc2)C3)cc1OC | 3.9 | 2.8 | 2.3 | -2.5 | . | -3.7 | . | .
CCOc1cc(N2CCOCC2)c(OCC)cc1NC(=O)COc1ncnc2ccccc12 | -0.1 | -0.8 | 22.3 | 2.9 | 15.1 | 14.1 | . | .
Cc1cc(C)c2c(=O)n(CC(=O)N3CCC(N4CCCCC4)CC3)sc2n1 | 28.4 | 34.1* | 12.2 | -5.7 | 4.2 | 33.9 | 33.0* | 98.4*
CCc1[nH]c(C(=O)O)c(C)c1C(=O)OC | 0.6 | -5.3 | 4.9 | 6.2 | 9.3 | -9.8 | . | .
CNc1ncnc2c1ncn2[C@H]1CN(Cc2ccco2)C[C@@H](CO)O1 | 23.1 | -1.4 | 1.7 | -4.9 | . | -4.7 | . | .
CCN(CC)S(=O)(=O)c1ccc(C)c(NC(=O)Cc2ccc(S(=O)(=O)N3CCOCC3)s2)c1 | -38.8 | 23.4* | 8.6 | 4.0 | 12.0 | -41.1 | -0.7 | 0.1
Oc1c(CN2CCOCC2)cc(CN2CCOCC2)cc1CN1CCOCC1 | 19.0 | 4.9 | 2.1 | -14.3 | -14.9 | 4.3 | . | .
COc1ccc(-n2sc3ccc(F)cc3c2=O)cc1 | 35.4 | 86.3* | -178.1 | -4.1 | -26.0 | -86.2 | 93.2* | 119.6*
O=C(/C=C/c1cccc(Cl)c1)c1nc2ccccc2[nH]1 | -1.9 | 61.1* | 5.6 | -1.4 | 33.1 | 35.0 | 98.2* | 98.9*
Cc1nnc(N=c2ssnc2Cl)o1 | -41.7 | 47.2* | 15.3 | 15.8 | 52.4 | -6.0 | 97.5* | 110.1*
Cc1cc2c(c(=O)n1Cc1ccco1)C(c1cccnc1)C(C#N)=C(N)O2 (stereo not given) | -8.3 | 42.1* | 9.9 | 6.5 | 5.5 | 9.2 | 9.1 | 23.9*
CCCCCN(C(=O)COC(=O)c1ccc(C)cc1)c1c(N)n(CCCC)c(=O)[nH]c1=O | -5.0 | 6.6 | 7.3 | 5.0 | 7.3 | 6.6 | . | .
SMILES | CF NFkB inh | ABHD5 PLIN5 PPI | HIF-2a block | KKLEB cytotox | TRPM1 prom inh | Peg3 prom inh | ABHD5-PLIN5 conf | HNF4 split-luc
O=C(Nc1ccc2c(c1)OCCO2)C(c1ccnc2ccccc12)n1c(=O)c(-c2ccco2)nc2ccccc21 (stereo not given) | . | 50.3* | -101.2 | . | . | . | 25.9* | 7.3
N#C/C(=C\c1cccc(Br)c1)C(=O)N1CCCCC1 | 45.9 | 24.1* | 39.9 | -13.2 | -8.9 | 19.8 | 71.3* | 53.4*
COC(=O)C[C@@H]1C[C@@H]2c3cc(NS(=O)(=O)c4ccc(F)cc4)ccc3O[C@@H]2[C@@H](CO)O1 | -26.0 | 7.6 | -8.8 | 6.3 | . | 9.4 | . | .
COc1ccc(C#Cc2c(-c3ccc(OC)cc3)oc3ccc(-c4ccc(OC)cc4)cc23)cc1 | 21.1 | 8.0 | -0.5 | -23.8 | -3.2 | -4.5 | . | .
Cc1ccc(C)c(N2N=C(C(=O)OCc3nnc(-c4ccccc4Br)o3)CCC2=O)c1 | -10.4 | 0.2 | 6.5 | -1.2 | . | -0.3 | . | .
COc1cc(O)c(C(=O)/C=C/c2ccccc2)c(OC)c1 | 13.8 | 26.7* | -40.8 | -7.9 | . | 61.5* | 50.2* | 44.2*
O=C(CCCn1c(=O)[nH]c2ccccc2c1=O)N1CCN(c2ccccn2)CC1 | -4.4 | 4.7 | 10.0 | 3.8 | . | 22.6 | . | .
CC/C(=C(\c1ccccc1)c1ccc(OCCN(C)C)cc1)c1ccccc1 | 26.2 | 38.2*! | -5.8 | -23.6 | 27.1 | 70.7* | 72.4* | 25.8*
C=CCn1c(SCC(=O)N2CCCC2)nc2scc(-c3cccs3)c2c1=O | -11.0 | -1.7 | 24.4 | 7.6 | 9.0 | 17.0 | . | .
CC(=O)n1cc(Nc2ccc([N+](=O)[O-])cc2)c2ccccc21 | -10.6 | 8.3 | -32.7 | 1.7 | 25.8 | -6.8 | . | .
O=C(Nc1nnc(-c2ccco2)s1)C1CCCCC1 | -4.6 | 5.3 | -241.2 | 5.0 | -71.1 | -231.9 | . | .
COc1ccc(C=CC(=O)c2ccc3cc(OC)c(OC)cc3c2)cc1OC | 35.6 | 41.4* | 3.2 | -13.4 | . | 92.4* | 41.3* | 26.3*
CC(=O)Nc1ccc(OCc2cn(CC(=O)c3ccc(O)cc3)nn2)cc1 | 10.1 | 68.1* | 2.5 | 5.1 | . | -11.3 | 83.1* | 52.6*
CC(Sc1ccsc1[N+](=O)[O-])C(=O)NCc1ccco1 (stereo not given) | 5.7 | 28.4* | 18.6 | -7.4 | -18.8 | 21.0 | 10.0 | 21.1*
CCCCCNC(=O)C(c1ccc(C#N)cc1)n1c(=O)c(-c2ccco2)nc2ccccc21 (stereo not given) | . | 75.2* | 9.3 | . | . | . | 43.8* | 10.4
C=C(NC(=O)C(=C)NC(=O)c1csc(C2=NC3c4csc(n4)C4NC(=O)c5csc(n5)C(C(C)(O)C(C)O)NC(=O)C5CSC(=N5)/C(=C/C)NC(=O)C(C(C)O)NC(=O)c5csc(n5)C3(CC2)NC(=O)C(C)NC(=O)C(=C)NC(=O)C(=C)NC(=O)C(C(C)C)NC2C=Cc3c(C(C)O)cc(nc3C2O)C(=O)OC4C)n1)C(N)=O (stereo not given) | -112.6 | 28.4* | 63.6* | -16.0 | 94.2* | 81.2* | 65.6* | 10.4
CC(/C=N/NC(=O)c1nnn(-c2nonc2N)c1CN(C)C)=C\c1ccco1 | 13.9 | 2.6 | 7.1 | -15.7 | 11.4 | 16.6 | . | .
